# SW480 rerep = induces DNA re-replication in SW480 colon adenocarcinoma cells; SW480 DNA re-replication, Hoechst DNA content imaging, 48 h; Potency, µM (highest dose often 46.1 µM), usual class: activators; hit rate 1.8% among 340,000; also: nearly all actives have a fitted effect of over 55% in size
#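 Treated cells incubate 48 hr (37 C, 5% CO2), are stained 40 min with Hoechst, and nuclear fluorescence is enumerated; a rise in nuclei with high DNA signal marks re-replication.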
# TSG101-PTAP inh = blocks PTAP/TSG101 interaction to inhibit HIV-1 budding; Fluorescence polarization, FITC-PTAP peptide / Tsg101 binding; Potency, µM (series often up to 115 µM), actives largely listed as inhibitors; 340,000 tested, under 10 active; AID 493005; active = well fitted inhibition curve with a large enough effect in the main read-out, with a control signal flat, not every such curve was filed as active; inconclusive = small, poorly fitted or top-dose-only effect, or effect the other way, or a change in a side signal; inactive = no such curve, though single readings can be large or run the other way
# Target sequence (Q99816 whole entry, looked up): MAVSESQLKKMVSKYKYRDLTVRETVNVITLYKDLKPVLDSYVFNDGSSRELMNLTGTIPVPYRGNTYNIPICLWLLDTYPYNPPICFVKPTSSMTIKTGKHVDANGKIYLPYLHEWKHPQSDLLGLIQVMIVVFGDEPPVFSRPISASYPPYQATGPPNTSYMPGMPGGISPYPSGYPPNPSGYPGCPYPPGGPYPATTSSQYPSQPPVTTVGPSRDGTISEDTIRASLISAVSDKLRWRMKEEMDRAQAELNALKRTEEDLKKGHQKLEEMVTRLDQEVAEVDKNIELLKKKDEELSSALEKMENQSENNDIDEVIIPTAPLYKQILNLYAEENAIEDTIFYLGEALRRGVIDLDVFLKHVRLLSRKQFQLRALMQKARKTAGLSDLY
#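 Fluorescence polarization binding of Tsg101 binding domain (10 uM final) to FITC-labeled PTAP peptide (50 nM final) in HEPES pH 7.5 buffer with NaCl, Tween 20, EDTA, TCEP. Compounds added before peptide; binding 20 min at RT.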
# MCF10A rereplic = inducers of DNA re-replication in MCF 10A breast cells. hit rate 2.9% among 350,000. Potency, µM (highest dose often 46.1 µM), actives largely listed as activators. AID 624296. MCF 10A DNA re-replication, Hoechst nuclear intensity, 48 h; also: nearly all actives have a fitted effect of over 50% in size
# KB-V1 cytotox = KB-V1 MDR subline cytotoxicity. KB-V1 MDR cells viability, CellTiter-Glo, 72 h. Potency, µM (doses to about 46.1 µM), actives largely listed as cytotoxic. hit rate 3.4% among 400,000; also: nearly all actives have a fitted effect of over 60% in size
#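 qHTS viability screen in drug-selected KB-V1 MDR cells: 72 h compound treatment at 37 degrees C, ATP luminescence end point.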
# PINK1 expr mod = PINK1 expression modulation. hit rate 0.2% among 410,000. Potency, µM (highest dose often 76.6 µM), most hits filed as activators. AID 624263. PINK1 immunofluorescence, high-content cytometry, 24 h; active = well fitted activation curve with a large enough effect; inconclusive = small, poorly fitted or top-dose-only effect; cell line not stated here; also: nearly all actives have a fitted effect of over 65% in size
#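 Stable cell line, 250 cells/well, 12 h attachment; compounds pinned at 5 concentrations, 24 h; CCCP control. Fixed with nuclear dye, primary antibodies 12 h at 10 degrees C, secondary plus cell stain; laser-scanning cytometer read.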
# KB-3-1 tox = KB-3-1 parental cell cytotoxicity; KB-3-1 viability, CellTiter-Glo ATP luminescence, 72 h; Potency, µM (series often up to 46.1 µM), most hits filed as cytotoxic; hit rate 1.4% among 400,000; AID 1347075; also: nearly all actives have a fitted effect of over 60% in size
#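 72 h, 37 °C compound treatment of KB-3-1 parental cells; CellTiter-Glo added, 10 min, luminescence read. Data corrected against DMSO-only plates and normalized before curve fitting.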
# Numbers stand for hits; . = inactive; ? = inconclusive; / = no result shown. Only some compounds are listed: those with a hit (about 6.8% of all), similar ones and a draw of the others. Unless noted, calls follow the shape of the dose curve; as a rule, active = well fitted curve in the direction sought with a large enough effect; inconclusive = small, poorly fitted or top-dose-only effect, or another doubt; inactive = no such curve, though single readings can be large; an effect the other way counts as inactive or inconclusive.
SMILES,SW480 rerep,TSG101-PTAP inh,MCF10A rereplic,KB-V1 cytotox,PINK1 expr mod,KB-3-1 tox
COc1cc(C(=O)Nc2cccc(OCc3cc(=O)n4cc(C)sc4n3)c2)cc(OC)c1OC,/,/,/,.,.,.
COc1ccc(CNC(=O)c2sc(=O)n(Cc3ccc(C)cc3)c2C)cc1OC,/,/,/,18.4µM,.,.
COc1ccc(Cl)cc1NC(=O)CN(C)C(=O)c1cc2c(s1)CCCC2,18µM,.,?,13µM,.,?
CCN(CC)c1ccc(/C=N/NC(=O)c2ccco2)cc1,5.8µM,.,4.1µM,.,.,3.7µM
COc1ccccc1[C@@H]1C(c2cccc(Cl)c2)=NN(c2ccc(Br)cc2)[C@H]1C(=O)N1CCOC1=O,3.3µM,.,?,?,.,.
Cc1cccc(C)c1NC(=S)NC(=O)CCc1ccccc1,3.3µM,.,?,?,.,.
Cc1cccc(OCCNC(=O)c2cncc(Br)c2)c1,0.92µM,.,.,.,.,.
COc1ccc(C(=O)NC(=S)NNC(=O)c2ccc(C)cc2)cc1,.,.,.,.,.,?
Cc1cccn2c(=O)cc(COc3cccc(NC(=O)COc4ccccc4)c3)nc12,/,/,/,/,.,/
Cc1ccc(C(=O)n2nc(C)c(S(=O)(=O)N3CCCCCC3)c2C)cc1,/,/,/,.,.,.
CO/N=C/C(=N\Nc1ccc(C)cc1)C(=O)c1ccc(OC)cc1,?,.,2.59µM,4.61µM,.,5.17µM
CC(C)(C)c1ccc(C(=O)Nc2cc(-c3nc4ccccc4o3)ccc2Cl)cc1,/,/,/,.,.,.
CC(C)NC(=O)CCn1c(=S)oc2ccccc21,.,.,.,.,.,.
Cc1ccc(Nc2nnc(SCC(=O)Nc3cccnc3Cl)s2)cc1C,.,.,?,5.2µM,.,.
COc1ccc(CNC(=O)CSc2nnnn2Cc2ccccc2)cc1,?,.,?,?,.,16.4µM
COCCNc1ncncc1-c1c(C)noc1C,/,/,/,/,.,/
Cc1ccc(-c2nc(N)sc2-c2ccccc2)cc1C,.,.,8.2µM,?,.,.
Cc1cc(NCC2CCCCC2)nc2ccccc12,.,.,26µM,9.2µM,?,.
CCOc1ccc(Nc2nc(NCC3CCCO3)c3ccccc3n2)cc1 (stereo not given),?,.,?,?,.,?
COCc1c(C(=O)NC2CCCCC2)cnn1-c1nccc(-c2cc(C)sc2C)n1,/,/,/,/,.,/
CCCCC(=O)NC(c1ccc(Cl)cc1Cl)c1ccc2cccnc2c1O (stereo not given),1.2µM,.,?,?,.,3.3µM
Cc1ccc(C)n1-c1c(C(=O)NCCCN2CCN(c3ccc(F)cc3)CC2)sc2ncccc12,/,/,/,.,.,.
CC(=O)Nc1ccc(S(=O)(=O)N2CCC(n3c(C(F)(F)F)nc4cccnc43)CC2)cc1,/,/,/,.,.,.
Cc1cccc(-c2cnn(-c3ccccc3)c2N)c1,18µM,.,.,.,.,.
CN(C)c1ccc(CNC(=O)C2(C)Cc3c(-c4ccc(N(C)C)cc4)ccnc3O2)cc1 (stereo not given),/,/,/,.,.,?
O=C(CCCCn1c(=O)[nH]c2ccccc2c1=O)NCCC1=CCCCC1,.,.,.,16.4µM,.,.
CC(C)(C)OC(=O)NCc1ccc(NC(=O)c2nc[nH]c2C(=O)NCCNC(=O)c2[nH]cnc2C(=O)Nc2ccc(CNC(=O)OC(C)(C)C)cc2)cc1,?,.,23.1µM,.,.,.
O=C(CCc1nc(-c2ccccc2Cl)no1)NC1CCCCC1,.,.,.,.,.,.
